D2 ag-1: human D2 receptor agonism in beta-arrestin assay | activation, % (concentration not given with the values) | DiscoveRx PathHunter D2 beta-arrestin, luminescence, 90 min; 100% = 57 uM dopamine signal | hit rate 0.084% among 360,000; in the data active = activation above about 40%; inconclusive = between about 15% and that limit
Target sequence (P14416 whole entry, looked up): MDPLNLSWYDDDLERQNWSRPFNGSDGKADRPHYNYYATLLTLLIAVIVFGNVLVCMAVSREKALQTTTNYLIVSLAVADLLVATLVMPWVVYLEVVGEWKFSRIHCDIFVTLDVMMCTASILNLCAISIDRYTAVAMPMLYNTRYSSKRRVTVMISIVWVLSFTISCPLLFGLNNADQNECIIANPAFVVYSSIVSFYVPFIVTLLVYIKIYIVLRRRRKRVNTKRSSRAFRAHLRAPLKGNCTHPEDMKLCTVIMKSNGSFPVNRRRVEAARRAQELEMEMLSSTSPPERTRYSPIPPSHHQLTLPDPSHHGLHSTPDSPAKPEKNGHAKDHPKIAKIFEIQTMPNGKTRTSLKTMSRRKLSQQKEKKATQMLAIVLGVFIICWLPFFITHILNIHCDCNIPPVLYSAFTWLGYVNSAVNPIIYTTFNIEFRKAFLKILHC
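Agonist mode: compounds alone added to overnight-plated D2 PathHunter cells for 90 min at 37 C, with 57 uM final dopamine (EC100) defining full response. Beta-arrestin recruitment detected by chemiluminescent reagent, read after 1 h at ambient temperature.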
D2 PAM-1: human D2 receptor positive allosteric modulation; P14416; DiscoveRx D2 beta-arrestin cells, luminescence, 90 min; 100% = 57 uM dopamine signal; potentiation, % (test concentration not listed); hit rate 0.23% among 360,000; AID 624464; in the data active = potentiation above about 50%; inconclusive = mostly about 30% to 49%
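PathHunter beta-arrestin assay in DiscoveRx D2 cells. Compounds were added with an EC20 of dopamine (50 nM final) for 90 min at 37 deg C. Luminescence was read 1 h after detection reagent, with 57 uM dopamine as the EC100 control.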
D2 antag: antagonists of human D2 dopamine receptor; P14416; HEK293 TREx D2 cells, calcium flux, dopamine EC80; inhibition, % at 10 µM; hit rate 2% among 340,000; in the data active = inhibition above about 30%; inactive = below that, where a call was filed; also: 0% is about no effect
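Tetracycline-induced HEK293 TREx cells expressing D2 receptor forced-coupled to calcium signalling, loaded with no-wash calcium dye. Compounds added and calcium flux read 180 s, then dopamine added at EC80 and read a further 180 s.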
D2 ag-2: activates the human D2 dopamine receptor. P14416. HEK293 T-REx D2 cells, calcium flux agonist mode. activation, % at 2 µM. hit rate 0.53% among 340,000;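 active = activation over 3 SD above normal in the single-dose calcium agonist read, cut at about 30% in these data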; also: 0% is about no effect
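In this primary screen, compounds producing a positive calcium signal within 180 s of addition to tetracycline-induced, force-coupled HEK293 Trex D2 cells are flagged; cells are dye-loaded with a no-wash calcium kit beforehand.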
D2 PAM-2: positive allosteric modulators of human D2 dopamine receptor. hit rate 0.34% among 340,000. P14416. potentiation, % at 10 µM. HEK293 T-REx D2, calcium flux, EC20 dopamine potentiation;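 active = potentiation over 3 SD above the plate norm, cut at about 30% in these data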; also: 0% is about no effect
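Potentiation of an EC20 dopamine calcium response measured kinetically over 180 s, after a preceding 180 s compound-only read flagging agonists. Cells: inducible Hek293 Trex D2 line, 4000/well, cultured overnight at 30 C before dye loading.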
* = called active by the depositor; ? = inconclusive; . = no result shown. The list is not random: actives were taken first. Their share in the collection is about 2.4%.

SMILES	D2 ag-1	D2 PAM-1	D2 antag	D2 ag-2	D2 PAM-2
COC(=O)c1cc(C(=O)N2CCN(c3cccc(Cl)c3)CC2)cc([N+](=O)[O-])c1	12	17	30*	0	-4
O=C(CN1CCN(c2ccccn2)CC1)Nc1ccc(Oc2ccccc2)cc1	50*	10	.	.	.
COc1ccc(NC(=O)N2CCCCCC2)c(OC)c1	-1	-13	-7	0	-2
CCn1cc(C(=O)NCCCN(C)c2ccccc2)c(=O)c2cc(S(=O)(=O)N(C)C)ccc21	-2	-1	29	43*	54*
CC1Cc2ccccc2N1C(=O)CSc1nnc2n1C(C)(C)Cc1ccccc1-2 (stereo not given)	-3	-12	1	-1	34*
CN1CCN(S(=O)(=O)c2cccc(C(=O)NC3(C)CCS(=O)(=O)C3)c2)CC1 (stereo not given)	0	-22	-1	0	41*
Cc1ccc(C(=O)N2CCN=C2SCc2ccc([N+](=O)[O-])cc2)cc1C	6	0	25	2	-5
CCOC(=O)[C@H]1[C@H]2COc3cc(OC)ccc3[C@@H]2N2C(=O)c3cc(F)ccc3NC(=O)[C@@]12C	0	-5	1	1	0
CCOC(=O)c1ccc(NC(=O)C2=C(C)Nc3nc(SCc4ccc(Cl)cc4)nn3C2c2ccc(OC)cc2)cc1 (stereo not given)	.	.	.	-1	-1
CN(CC(=O)Nc1ccc(F)cc1)C(=O)COC(=O)CSc1ccc(F)cc1	2	-1	-16	-1	1
COc1cc(C#N)ccc1OCC(=O)N1CCc2ccccc2C1	-6	-6	2	-1	38*
Cc1ccccc1CS(=O)(=O)CCC(=O)NCc1ccc(F)cc1Cl	-5	-15	-3	0	3
Cc1cccc(OCCCN2CCCCCC2)c1	1	-20	40*	0	-15
Cc1cn([C@H]2C[C@H](O)[C@@H](/C=C/C(=O)NCCc3ccc(S(N)(=O)=O)cc3)O2)c(=O)[nH]c1=O	-5	-4	.	.	.
Oc1ccccc1N1CCN(C(c2ccccc2)c2ccccc2)CC1	-4	-3	30*	0	-2
CC1CCCC(NC(=O)COC(=O)c2cccc(NS(=O)(=O)/C=C/c3ccccc3)c2)C1C (stereo not given)	2	25	50*	-1	17
CC1(C)CC(=O)c2cc(-c3nc(-c4ccc(Cl)cc4)cs3)c(=O)[nH]c2C1	.	.	.	1	-1
CCOc1ccc(NC(=O)CSc2oc(-c3ccc(C)cc3)nc2S(=O)(=O)c2ccc(C)cc2)cc1	.	.	.	1	12
CCN1C(=O)[C@H]2[C@@H](c3ccc(OC)cc3)N[C@]3(CCCN(Cc4ccc(C(F)(F)F)cc4)C3=O)[C@H]2C1=O	-7	-1	.	.	.
O=C(NCCc1cccc(F)c1)C1CCC(=O)N(C2CCCCCC2)C1 (stereo not given)	5	-4	34*	0	-4
COc1cccc(Cn2cccc(NC(=O)NC3CCCCC3)c2=O)c1	0	-7	29	0	31*
Cc1nc2ccccc2n1CC(O)COC1CCCCC1 (stereo not given)	1	3	32*	0	-13
COc1ccc(-c2cc(C(F)(F)F)n3ncc(C(=O)N4CCc5ccccc5C4)c3n2)cc1	-1	-5	-8	1	2
O=C(COC(=O)/C=C/c1ccc(OC(F)F)cc1)NC1CCCC1	-3	-16	32*	0	8
COC(=O)/C(=C/Nc1ccc(O)cc1)[N+](=O)[O-]	10	86*	-9	0	4
SMILES	D2 ag-1	D2 PAM-1	D2 antag	D2 ag-2	D2 PAM-2
COc1cc(CN2CCN(C(c3ccccc3)c3ccccc3)CC2)cc(OC)c1OC	3	-7	17	-2	-19
Cc1ccsc1C1NC(=O)c2ccccc2N1 (stereo not given)	1	-15	-9	1	33*
O=C(Nc1nc2ccc(S(=O)(=O)N3CCOCC3)cc2s1)c1cccs1	6	-2	57*	1	14
COc1cc([C@@H]2OC[C@@H]3[C@H]2CO[C@@H]3c2ccc3c(c2)OCO3)ccc1O	0	-5	.	.	.
CC(=O)Nc1ccc(NC(=O)C(C)OC(=O)CC2CCCC2)cc1 (stereo not given)	-2	9	0	-1	1
Cc1ccc(Oc2nc(-c3ccccc3)ncc2S(C)(=O)=O)cc1	-3	7	9	0	9
O=C(C[n+]1ccccc1)N/N=C/c1cc(Br)ccc1O	-6	-19	36*	2	-8
C(=C\c1ccccc1)/C=N/N1CCN(Cc2ccccc2)CC1	-4	-12	40*	-1	0
CC(C)(C)c1ccc(C(=O)N2CCN(Cc3ccccc3)CC2)cc1	-2	-47	19	17	-13
Cc1cc(C)c2sc(N3CCN(C(=O)C4CC4)CC3)nc2c1	.	.	.	0	-5
Cc1cc(Br)ccc1NC(=O)C(NS(=O)(=O)c1cccs1)c1ccccc1 (stereo not given)	.	.	.	-1	-2
CCCCN(C(=O)c1ccc(C#N)cc1)c1c(N)n(CCC)c(=O)[nH]c1=O	-3	-5	42*	-2	-3
COc1ccc(NC(=O)CN2CCN(c3ccccc3F)CC2)c(OC)c1	.	.	.	.	-22
CCN(CC)S(=O)(=O)c1ccc(OC)c(NC(=O)c2cc([N+](=O)[O-])ccc2N2CCOCC2)c1	0	-4	.	.	.
CCOC(=O)c1nnc2c(-c3ccc(OC)cc3)c(C)nn2c1N	.	.	.	-1	1
CCC1(C)SC(NC(C)=O)=NN1C(C)=O (stereo not given)	-2	-6	0	4	8
CC12CN3CC(C)(CN(C1)C3c1ccc([N+](=O)[O-])o1)C2 (stereo not given)	3	1	32*	0	-8
COc1ccccc1Cc1nc2ccccc2nc1SCC(=O)NCc1ccccc1Cl	.	.	.	2	11
CCOc1ccc(CNC(=O)c2ccc(-c3nc(CSc4ccc(C)cc4)c(C)o3)cc2)cc1	.	.	.	1	-6
CS(=O)(=O)Nc1ccc(C(=O)N2CCN(c3ccccc3F)CC2)cc1	-2	-3	63*	0	-6
CCN(CC)S(=O)(=O)c1cccc(NC(=O)COC(=O)c2ccc(Br)o2)c1	1	-13	3	0	21
COC(=O)c1cc2oc(C)cc2n1Cc1ccccc1Cl	.	.	.	0	4
CC(=O)Nc1ccc(NC(=O)C(C)OC(=O)CCCN2C(=O)c3cccc4cccc(c34)C2=O)cc1 (stereo not given)	1	0	-17	3	11
CC(C)(C)N1CC23CCC(C[C@@H]2C1=O)O3 (stereo not given in full)	0	-1	.	.	.
Cc1ccc(NC(=O)/C=C/c2cccc(C(F)(F)F)c2)cc1	-3	-9	69*	1	-21
CC1CCCN(C2=C(Cl)C(=O)N(c3cccc(Cl)c3)C2=O)C1 (stereo not given)	-3	-5	44*	1	1
COc1ccc(CN(C)C(=O)C2CSC3(C)CCC(=O)N23)cc1 (stereo not given)	-2	10	8	0	-2
CCn1cc(C(=O)NCCCN(CC(C)C)CC(C)C)c(=O)c2cc(S(=O)(=O)N(C)C3CCCCC3)ccc21	-4	-6	-7	1	-10

Screens from PubChem BioAssay.
